Hits are enriched below; roughly 3.1% of the tested compounds scored in any of these assays.
RGS4 inh – Inhibitors of Regulator of G Protein Signaling (RGS) 4: qHTS; Regulator of G-protein signaling 4 (Homo sapiens), P49798; Transcreener GDP fluorescence polarization, RGS4-accelerated GTP hydrolysis; Potency, µM (series often up to 114 µM), for inactives: top-dose activity change, negative = inhibition, most hits filed as inhibitors; actives 0.039% (n = 390,000); active = well fitted inhibition curve with a large enough effect; inconclusive = small, poorly fitted or top-dose-only effect; inactive = no such curve, though single readings can be large or run the other way; also: potency is read from the fitted curve at half-maximal effect; % is scaled to controls: 0 for no effect and ±100 for the full control effect; nearly all actives have a fitted effect of over 75% in size
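MLSMR compounds (23 nl, pin-transferred) preincubated 10 min at room temperature with a 500nM (2x) first reagent, then RGS4 at 900nM (2x) plus Transcreener GDP mix added; fluorescence polarization (620/688 nm) read before and after 90 min at 30 °C.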
DRD3 agonist – qHTS of D3 Dopamine Receptor Agonist: qHTS | D(3) dopamine receptor (Homo sapiens), P35462 | D3R DiscoveRx beta-arrestin cells, luminescence, 90 min | max activation, % | actives 0.58% (n = 410,000); in the data active = max activation above about 30%; also: 0% is about no effect
Target sequence (P35462 whole entry, looked up): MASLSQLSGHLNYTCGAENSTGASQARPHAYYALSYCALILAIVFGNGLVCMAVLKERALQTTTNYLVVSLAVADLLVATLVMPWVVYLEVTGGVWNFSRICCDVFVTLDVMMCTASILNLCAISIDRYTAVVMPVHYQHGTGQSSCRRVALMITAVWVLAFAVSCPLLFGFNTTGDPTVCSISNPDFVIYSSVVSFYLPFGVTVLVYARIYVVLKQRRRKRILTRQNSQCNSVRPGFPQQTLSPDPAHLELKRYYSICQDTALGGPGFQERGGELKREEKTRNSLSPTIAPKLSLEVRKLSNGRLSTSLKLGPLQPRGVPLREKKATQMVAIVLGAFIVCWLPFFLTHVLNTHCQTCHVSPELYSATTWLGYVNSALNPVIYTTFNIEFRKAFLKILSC
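Agonist mode: compounds and dopamine controls were applied to plated cells for 90 min at 37 degrees C after an overnight attachment at 1500 cells/well. Luminescent read-out followed 30 - 60 minutes at room temperature with DiscoveRx detection reagent.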
uPA surface inh – qHTS for Inhibitors of Cell Surface uPA Generation; actives 0.31% (n = 330,000); cell surface uPA generation assay, qHTS; Potency, µM (top dose mostly 38.3 µM), without a hit: top-dose activity change, negative = inhibition, usual class: inhibitors; active = well fitted inhibition curve with a large enough effect; inconclusive = small, poorly fitted or top-dose-only effect; inactive = no such curve, though single readings can be large or run the other way; tested in mouse RAW 264.7 cells; also: potency is read from the fitted curve at half-maximal effect; % is scaled to controls: 0 for no effect and ±100 for the full control effect; nearly all actives have a fitted effect of over 55% in size
DRD3 antagonist – qHTS of D3 Dopamine Receptor Antagonist: qHTS | max response, negative = inhibition, % | D3R cells, DiscoveRx beta-arrestin luminescence, antagonist mode; active compounds read low | actives 2.5% (n = 360,000); in the data active = max response below about -50%; inconclusive = no clear call, values can overlap the other calls; also: % is scaled to controls: 0 for no effect and ±100 for the full control effect
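Cells expressing the human receptor were seeded at 1500 cells/well, incubated overnight at 37 degrees C in 5% CO2, then exposed to library compounds with dopamine controls for 90 minutes at 37 degrees C before luminescent detection.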
* hit, by the source's call; ? = inconclusive; . = no result given; ! = a repeat was not active; [ ] = remark or other dose.

SMILES	RGS4 inh	DRD3 agonist	uPA surface inh	DRD3 antagonist
Cc1cc(C)c2c(=O)[nH]c(SCc3ccc([N+](=O)[O-])cc3)nc2n1	26%	-1	1%	-69*
O=C(/C=C/c1ccc(Cl)cc1Cl)Nc1cccc(S(=O)(=O)NC2=NCCC2)c1	-109%[56.9 µM]	-1	4.5µM*	-2
OCCOCCN1CCN(C2=Nc3ccccc3Sc3ccccc32)CC1	20%	.	-7%	-66*
CC(C)c1ccc(/C=N/NC(=O)c2ccccc2Cl)cc1	-6%	-7	3.2µM*	-1
CCOC(=O)c1ccc(CN(Cc2ccc(F)cc2)S(=O)(=O)c2ccc(F)c(C(=O)Nc3cc(Cl)ccc3OC)c2)cc1	19%	4	.	.
O=C(C1CCC1)N1CCc2cc(S(=O)(=O)NCCN3CCN(c4ccccc4F)CC3)ccc21	12%	67*	-13%	-28
COc1cc(OC)cc(-c2nc3nc(C)c(CCC(=O)Nc4ccc(Cl)cc4)c(C)n3n2)c1	15%	-14	.	.
O=C(Nc1nc2c(s1)CCCC2)C1CCCN1C(=O)c1cccs1 (configuration not stated)	-4%	-5	2%	-53*
COc1cccc(/C=N/Nc2ncnc3scc(-c4ccccc4)c23)c1O	-16%	38*	-4%	46
CCc1ccc(NC(=O)c2ccccc2SC)cc1	-1%	30*	-1%	-13
CC(=O)N(Cc1ccc(F)cc1)C1=C(NCCc2ccccc2)C(=O)c2ccccc2C1=O	-25%	4	-16%	-54*
COc1ccc(C(=O)c2sc3nc(C)cc(-c4cccs4)c3c2N)cc1OC	5%	52*	1%	11
CCOC(=O)Nc1ccc2c(CN3CCC(C(=O)OC)CC3)cc(=O)oc2c1	-7%	14	14%	-3
O=C(NC1CC1)C1=C[C@@H](c2c[nH]c3ccccc23)C[C@@H](OCc2ccc(CO)cc2)O1	-6%	-22	-22%	-53*
O=C(Nc1cccc(N2CCCC2)c1)c1cccs1	-41%	-33	0%	-51*
O=C(NCc1cccnc1)c1ccc2sc([C@H]3C[C@H](O)[C@@H](CO)O3)nc2c1	.	-4	.	-69*
COc1cccc2c1cc1c(=O)n(CC(=O)N3CCN(c4cc(Cl)ccc4C)CC3)nc(C)n12	7%	15	.	.
CCN(CC)CCN(C(=O)c1ccc2c(c1)CCCC2)c1nc2ccc(C)cc2s1	19%	-10	12%	-51*
O=Nc1c(O)n(Cc2ccc(Cl)cc2Cl)c2ccccc12	2%	1	8%	-92*
Cc1ccc([C@H]2C(C(=O)O)=CC[C@@H](c3ccc(Cl)cc3)N2S(=O)(=O)c2ccc(C)cc2)cc1	-16%	-8	-3%	-51*
Cc1cccc(CN2CCN(C(=O)c3ccccc3F)CC2)c1	-6%	0	5%	-78*
Cc1cc(OCc2ccccc2)ccc1/C(O)=C1/C(=O)C(=O)N(Cc2cccnc2)C1c1ccncc1 (configuration not stated)	-18%	-2	1%	7
Cc1ccsc1/C=N/NC(=O)c1c[nH]c2ccccc12	-29%	-1	6%	-51*
Cc1cc(C)cc(N2C(=O)CSC23C(=O)N(CC(=O)NC2CCCCC2)c2ccccc23)c1 (configuration not stated)	-10%	-4	.	.
COc1ccc(C2NC(=O)N(C)C3=C2C(=O)N(c2cccc(C(=O)O)c2)C3)cc1 (configuration not stated)	13%	-6	.	.
SMILES	RGS4 inh	DRD3 agonist	uPA surface inh	DRD3 antagonist
CCS(=O)(=O)NCCc1sc2nc(-c3ccc(OC)cc3)nn2c1C	3%	4	.	.
CCOc1cc(C(=O)Nc2ccc3oc(-c4ccc(F)cc4Cl)nc3c2)cc(OCC)c1OCC	-19%	4	.	.
CC(C)(C)OC(=O)C[C@@H]1C/C=C\C[C@@H](CC(=O)N(CCO)Cc2ccccc2)C(=O)NCCOC1=O	6%	-27	19%	-123*
O=C(NCc1cccnc1)c1cc(C2CCCN(S(=O)(=O)c3cccs3)C2)on1 (configuration not stated)	.	16	.	14
CN(CC(=O)Nc1ccc(Cl)cc1)C(=O)c1cccc(S(=O)(=O)N2CCN(Cc3ccccc3)CC2)c1	-14%	2	-4%	-5
O=[N+]([O-])c1c(NCCCO)cc(Sc2nc3ccccc3s2)c2nonc12	?	-67	.	-90*
NC(=O)c1ccc(SCC(=O)NC2CCCCC2)c([N+](=O)[O-])c1	3%	-13	-4%	-52*
COc1ccc(C(c2c(O)cc(C)n(Cc3ccco3)c2=O)N2CCCCC2)cc1OC (configuration not stated)	10%	-7	.	.
Cc1csc(SCC(=O)NC2CCS(=O)(=O)C2)n1 (configuration not stated)	-4%	30*	7%	-6
CCC1(C)Cc2ccccc2-c2nc(NCCO)[nH]c(=O)c21 (configuration not stated)	-36%	-7	-8%	-52*

Screening results (PubChem)
